# Data: the supplement of paper PMC8728848
# The entries come from a sample that favours the strongest signals as a whole.
# B1: DrGal9 (Danio rerio) (protein)
# chain: MAFYQQPPYYNPRIPFSGPIQGGLQDGKSIIISGRVLPGANRFHVNLQCGSHSEANVALHFNPRYEDTDYVVNNSYLNRTWGSEERKYESPFAQGQTFTLQILVAQDKYKISTNGRHFMDYKHRIPFTQVDTVAVEGMVEVNSVAFQNPAGFIPPQAGYAPQYAVPPGCGFPAFPSAPNYTIPHKTVMNGGLHPGKNIVINGVVNPNAKSIIFNLCYRSGIAFHYNPRFDENVVVRNTNQMEKWGAEERFGGLPFHKGQPFQVTISCNPQHYNVFVNGKQEHTYKHRYTKLNDIDILEICGDLQLTSVQA
# Assays:
# Assay in all cases: glycan array binding signal (z-score within array); higher = stronger binding
# Settings in all cases: glycan notation: IUPAC condensed, linker removed
# [1] = molecular target: GlcNAc(b1-3)Gal(b1-4)GlcNAc(b1-2)Man(a1-3)[GlcNAc(b1-3)Gal(b1-4)GlcNAc(b1-2)Man(a1-6)]Man(b1-4)GlcNAc(b1-4)GlcNAc
# How it was run: (§1)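 The binding signal is a Z-score computed within each array and averaged over linkers. Arrays of the same protein sequence at different concentrations or buffers were also averaged together. Data originate from 3228 arrays in the Consortium for Functional Glycomics database, kept only where the protein sequence was available.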
# [2] = molecular target: GlcNAc(b1-3)Gal(b1-4)GlcNAc(b1-3)Gal(b1-4)GlcNAc(b1-2)Man(a1-3)[GlcNAc(b1-3)Gal(b1-4)GlcNAc(b1-3)Gal(b1-4)GlcNAc(b1-2)Man(a1-6)]Man(b1-4)GlcNAc(b1-4)[Fuc(a1-6)]GlcNAc
# How it was run: as §1
# [3] = molecular target: Man(a1-2)Man(a1-2)Man(a1-6)[Man(a1-3)]Man
# How it was run: as §1
# [4] = molecular target: Man(a1-2)Man(a1-3)Man
# How it was run: as §1
# [5] = molecular target: Neu5Ac(a2-3)Gal(b1-3)GlcNAc6S
# How it was run: as §1
# [6] = molecular target: Neu5Ac(a2-3)Gal(b1-4)GlcNAc(b1-2)Man(a1-3)[GlcNAc(b1-4)][Neu5Ac(a2-3)Gal(b1-4)GlcNAc(b1-2)Man(a1-6)]Man(b1-4)GlcNAc(b1-4)GlcNAc
# How it was run: as §1
# [7] = molecular target: Neu5Ac(a2-3)Gal(b1-4)[Fuc(a1-3)]GlcNAc(b1-3)Gal(b1-4)GlcNAc
# How it was run: as §1
# [8] = molecular target: Neu5Ac(a2-3)Gal(b1-4)[Fuc(a1-3)]GlcNAc(b1-3)Gal(b1-4)[Fuc(a1-3)]GlcNAc(b1-3)Gal(b1-4)[Fuc(a1-3)]GlcNAc
# How it was run: as §1
# [9] = molecular target: Neu5Ac(a2-6)Gal(b1-4)GlcNAc(b1-2)Man(a1-6)Man(b1-4)GlcNAc(b1-4)GlcNAc
# How it was run: as §1
# [10] = molecular target: Neu5Ac(a2-6)Gal(b1-4)GlcNAc(b1-3)Gal(b1-4)GlcNAc(b1-2)Man(a1-3)[Neu5Ac(a2-6)Gal(b1-4)GlcNAc(b1-3)Gal(b1-4)GlcNAc(b1-2)Man(a1-6)]GalNAc
# How it was run: as §1
# [11] = molecular target: Neu5Ac(a2-6)Gal(b1-4)GlcNAc(b1-3)Gal(b1-4)GlcNAc(b1-3)Gal(b1-4)GlcNAc
# How it was run: as §1
# [12] = molecular target: Neu5Ac(b2-6)Gal(b1-4)GlcNAc
# How it was run: as §1
# [13] = molecular target: Neu5Gc(a2-3)Gal(b1-4)[Fuc(a1-3)]GlcNAc
# How it was run: as §1
binder,measurement,setting,value
B1,glycan array binding signal (z-score),[1],1.73
same,glycan array binding signal (z-score),[2],3.13
same,glycan array binding signal (z-score),[3],-0.361
same,glycan array binding signal (z-score),[4],-0.396
same,glycan array binding signal (z-score),[5],-0.144
same,glycan array binding signal (z-score),[6],0.144
same,glycan array binding signal (z-score),[7],-0.356
same,glycan array binding signal (z-score),[8],-0.384
same,glycan array binding signal (z-score),[9],-0.399
same,glycan array binding signal (z-score),[10],1.22
same,glycan array binding signal (z-score),[11],0.598
same,glycan array binding signal (z-score),[12],-0.398
same,glycan array binding signal (z-score),[13],-0.351
